{"source": "PubChem BioAssay (Tox21)", "note": "Results filed as inconclusive are left out. Where a call stands in place of a potency, no number is given. A number with no mark means an inactive call. Activity calls are given as the source filed them. Calls come from the whole dose curve; as a rule, active = well fitted cell-killing curve with a large enough effect in the repeat runs; inconclusive = weak or mixed curves, or effect the other way; inactive = flat fitted curve, though single readings scatter. Potency is the fitted concentration of half-maximal effect.", "data": [{"experiment": "cAMP Responsive Elements (CRE) small molecule antagonists, cell-based qHTS assay: qHTS cell viability counter screen (AID 2060913); note: nearly all actives have a fitted effect of over 40% in size", "settings": "CRE-bla HEK293T viability, CellTiter-Glo luminescence, 5 h; series mostly up to 92.4 µM", "in_short": "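Viability of NKH477-stimulated (0.25 uM final) CRE-bla HEK293T cells is measured by CellTiter-Glo luminescence following 3 hrs compound exposure at 37 C.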", "values": [{"smiles": "C[C@]12C=CC(=O)C=C1CC[C@@H]1[C@@H]2CC[C@@]2(C)[C@H]1CC[C@]2(C)O", "Potency": "inactive"}, {"smiles": "CCCSC(=O)Cl", "Potency": "inactive"}, {"smiles": "CCOC(=O)C(Cl)C(C)=O", "note": "(stereo not drawn)", "Potency": "inactive"}, {"smiles": "Oc1c(Cl)c(Cl)cc(Cl)c1Cl", "Potency": "inactive"}, {"smiles": "CSc1nnc(C(C)(C)C)c(=O)n1N", "Potency": "inactive"}, {"smiles": "CC(=O)[O-].CC(=O)[O-].CC(=O)[O-].[Sb+3]", "viability change, negative = cytotoxic": "0.272% [at 3.27 µM]"}, {"smiles": "CCC12COCN1COC2", "Potency": "inactive"}, {"smiles": "CCCN(CCC)c1c([N+](=O)[O-])cc(C(F)(F)F)cc1[N+](=O)[O-]", "Potency": "inactive"}, {"smiles": "C=CC(=O)N(C)C", "Potency": "inactive"}, {"smiles": "CC(C)(Cl)Cl", "Potency": "inactive"}, {"smiles": "COP(=O)(OC)O/C(C)=C/C(=O)N(C)C", "Potency": "inactive"}, {"smiles": "Nc1ccccc1C(=O)OCC(O)CO", "note": "(stereo not drawn)", "Potency": "inactive"}, {"smiles": "CCCCSP(=O)(SCCCC)SCCCC", "Potency": "inactive"}, {"smiles": "CC(Oc1ccc(Oc2ncc(C(F)(F)F)cc2Cl)cc1)C(=O)O", "note": "(stereo not drawn)", "Potency": "inactive"}, {"smiles": "O=[N+]([O-])c1cc(Cl)ccc1Cl", "Potency": "inactive"}, {"smiles": "CN(CCCC(=O)c1cccnc1)N=O", "Potency": "inactive"}, {"smiles": "CNC(=O)Oc1ccccc1OC(C)C", "Potency": "inactive"}, {"smiles": "CC(C)(C)OO", "Potency": "inactive"}, {"smiles": "Cc1ccc(N=C=O)cc1N=C=O", "Potency": "inactive"}, {"smiles": "COc1cc2c(cc1OC)[C@@]13CCN4CC5=CCO[C@H]6CC(=O)N2[C@H]1[C@H]6[C@H]5C[C@H]43", "Potency": "inactive"}, {"smiles": "CCN(CC)N=O", "Potency": "inactive"}, {"smiles": "CCCN(CCC)N=O", "Potency": "inactive"}, {"smiles": "CCCCN(CCCC)N=O", "Potency": "inactive"}, {"smiles": "CCC(C)c1cc([N+](=O)[O-])cc([N+](=O)[O-])c1O", "note": "(stereo not drawn)", "Potency": "inactive"}, {"smiles": "CCCC[N+]1(C)CCCC1", "note": "(tested in a mixture with another compound)", "Potency": "inactive"}, {"smiles": "Nc1c(Br)cc(Br)c2c1C(=O)c1ccccc1C2=O", "viability change, negative = cytotoxic": "10% [at 18.9 µM]"}, {"smiles": "N#CC(C#N)=C(C#N)C#N", "Potency": "inactive"}, {"smiles": "CC(=O)C(C)(C)C", "Potency": "inactive"}, {"smiles": "COC1=CC(=O)O[C@@H](/C=C/c2ccc3c(c2)OCO3)C1", "Potency": "inactive"}, {"smiles": "CC1CC(=O)O1", "note": "(stereo not drawn)", "Potency": "inactive"}, {"smiles": "C=CC(=O)OCCO", "Potency": "inactive"}, {"smiles": "C/C(=C\\c1ccccc1)[N+](=O)[O-]", "Potency": "inactive"}, {"smiles": "S=C(SSC(=S)N1CCCCC1)N1CCCCC1", "Potency": "inactive"}, {"smiles": "[Cl][Hg][c]1ccccc1", "Potency": "19.3 µM (active)"}, {"smiles": "O=C(Nc1ccc(Br)cc1)c1cc(Br)cc(Br)c1O", "Potency": "inactive"}, {"smiles": "Nc1ccc(N=Nc2ccccc2)cc1", "Potency": "inactive"}, {"smiles": "OP(O)c1ccccc1", "Potency": "inactive"}, {"smiles": "CC1(C)[C@H](C(=O)O[C@H](C#N)c2cccc(Oc3ccccc3)c2)[C@@H]1C=C(Br)Br", "Potency": "inactive"}, {"smiles": "COc1cc(-c2ccc(N)c(OC)c2)ccc1N", "Potency": "inactive"}]}, {"experiment": "cAMP Responsive Elements (CRE) small molecule agonists, cell-based qHTS assay: qHTS cell viability counter screen (AID 2060914); note: nearly all actives have a fitted effect of over 50% in size", "settings": "CRE-bla HEK293T viability, CellTiter-Glo luminescence, 5 h; series mostly up to 92.4 µM", "in_short": "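Cytotoxicity was measured as ATP luminescence (CellTiter-Glo, 30 min at room temperature) in the same wells as the CRE-bla FRET read-out. HEK293T CRE-bla cells had 3 h compound exposure at 37C/5% CO2.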", "values": [{"smiles": "C[C@]12C=CC(=O)C=C1CC[C@@H]1[C@@H]2CC[C@@]2(C)[C@H]1CC[C@]2(C)O", "Potency": "inactive"}, {"smiles": "CCCSC(=O)Cl", "Potency": "inactive"}, {"smiles": "CCOC(=O)C(Cl)C(C)=O", "note": "(stereo not drawn)", "Potency": "inactive"}, {"smiles": "Oc1c(Cl)c(Cl)cc(Cl)c1Cl", "Potency": "inactive"}, {"smiles": "CSc1nnc(C(C)(C)C)c(=O)n1N", "Potency": "inactive"}, {"smiles": "CC(=O)[O-].CC(=O)[O-].CC(=O)[O-].[Sb+3]", "activity change, negative = cytotoxicity": "-8.91% [at 3.27 µM]"}, {"smiles": "CCC12COCN1COC2", "Potency": "inactive"}, {"smiles": "CCCN(CCC)c1c([N+](=O)[O-])cc(C(F)(F)F)cc1[N+](=O)[O-]", "Potency": "inactive"}, {"smiles": "C=CC(=O)N(C)C", "Potency": "inactive"}, {"smiles": "CC(C)(Cl)Cl", "Potency": "inactive"}, {"smiles": "COP(=O)(OC)O/C(C)=C/C(=O)N(C)C", "Potency": "inactive"}, {"smiles": "Nc1ccccc1C(=O)OCC(O)CO", "note": "(stereo not drawn)", "Potency": "inactive"}, {"smiles": "CCCCSP(=O)(SCCCC)SCCCC", "Potency": "inactive"}, {"smiles": "CC(Oc1ccc(Oc2ncc(C(F)(F)F)cc2Cl)cc1)C(=O)O", "note": "(stereo not drawn)", "Potency": "inactive"}, {"smiles": "O=[N+]([O-])c1cc(Cl)ccc1Cl", "Potency": "inactive"}, {"smiles": "CN(CCCC(=O)c1cccnc1)N=O", "Potency": "inactive"}, {"smiles": "CNC(=O)Oc1ccccc1OC(C)C", "Potency": "inactive"}, {"smiles": "CC(C)(C)OO", "Potency": "inactive"}, {"smiles": "Cc1ccc(N=C=O)cc1N=C=O", "Potency": "inactive"}, {"smiles": "COc1cc2c(cc1OC)[C@@]13CCN4CC5=CCO[C@H]6CC(=O)N2[C@H]1[C@H]6[C@H]5C[C@H]43", "Potency": "inactive"}, {"smiles": "CCN(CC)N=O", "Potency": "inactive"}, {"smiles": "CCCN(CCC)N=O", "Potency": "inactive"}, {"smiles": "CCCCN(CCCC)N=O", "Potency": "inactive"}, {"smiles": "CCC(C)c1cc([N+](=O)[O-])cc([N+](=O)[O-])c1O", "note": "(stereo not drawn)", "Potency": "inactive"}, {"smiles": "CCCC[N+]1(C)CCCC1", "note": "(tested in a mixture with another compound)", "Potency": "inactive"}, {"smiles": "Nc1c(Br)cc(Br)c2c1C(=O)c1ccccc1C2=O", "activity change, negative = cytotoxicity": "-19.1% [at 18.9 µM]"}, {"smiles": "N#CC(C#N)=C(C#N)C#N", "Potency": "inactive"}, {"smiles": "CC(=O)C(C)(C)C", "Potency": "inactive"}, {"smiles": "COC1=CC(=O)O[C@@H](/C=C/c2ccc3c(c2)OCO3)C1", "Potency": "inactive"}, {"smiles": "CC1CC(=O)O1", "note": "(stereo not drawn)", "Potency": "inactive"}, {"smiles": "C=CC(=O)OCCO", "Potency": "inactive"}, {"smiles": "C/C(=C\\c1ccccc1)[N+](=O)[O-]", "Potency": "inactive"}, {"smiles": "S=C(SSC(=S)N1CCCCC1)N1CCCCC1", "Potency": "inactive"}, {"smiles": "[Cl][Hg][c]1ccccc1", "Potency": "30.6 µM (active)"}, {"smiles": "O=C(Nc1ccc(Br)cc1)c1cc(Br)cc(Br)c1O", "Potency": "inactive"}, {"smiles": "Nc1ccc(N=Nc2ccccc2)cc1", "Potency": "inactive"}, {"smiles": "OP(O)c1ccccc1", "Potency": "inactive"}, {"smiles": "CC1(C)[C@H](C(=O)O[C@H](C#N)c2cccc(Oc3ccccc3)c2)[C@@H]1C=C(Br)Br", "Potency": "inactive"}, {"smiles": "COc1cc(-c2ccc(N)c(OC)c2)ccc1N", "Potency": "inactive"}]}]}
